This excerpt belongs to a sample that is enriched for hits.
CBX7 inh – CBX7 inhibition, primary AlphaScreen | O95931 | AlphaScreen His6-CBX7 / biotin-H3K27me3 peptide binding; stronger effect = lower value | normalised signal (fraction of DMSO) (no concentration beside the values) | 66,000 tested, 1.1% active | AID 1224903; in the data active = normalised signal below about 0.5
Target sequence (O95931 whole entry, looked up): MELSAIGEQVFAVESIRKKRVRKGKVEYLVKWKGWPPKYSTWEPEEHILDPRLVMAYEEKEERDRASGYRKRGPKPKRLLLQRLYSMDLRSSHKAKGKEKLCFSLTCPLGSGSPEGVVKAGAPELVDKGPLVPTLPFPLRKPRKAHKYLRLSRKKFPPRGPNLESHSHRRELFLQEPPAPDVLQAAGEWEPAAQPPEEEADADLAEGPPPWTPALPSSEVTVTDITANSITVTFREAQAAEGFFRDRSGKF
* marks the source's active call; other numbers are inactive results; ! = a repeat was not active.

SMILES	CBX7 inh
COc1ccc(-c2nc3cnccn3c2NC2CCCCC2)cc1	1.3
CC(=O)N1c2ccccc2NC2=C(C(=O)CCC2)C1c1ccccc1Cl (stereo unspecified)	0.98
Cc1ccccc1CN1C(=O)C(O)(CC(=O)c2ccccc2)c2ccccc21 (stereo unspecified)	0.91
CC1CCCCN1c1nnc(NC(=O)Nc2ccccc2C(F)(F)F)s1 (stereo unspecified)	0.7
COc1ccccc1N1CCN(C2CC(=O)N(CCc3ccccc3)C2=O)CC1 (stereo unspecified)	0.86
COC(=O)CNc1c(-c2ccccn2)nc2ccccn12	0.28*
COc1c(-c2cc(-c3ccccc3)n[nH]2)c(O)c(OC)c2occc12	0.65
O=C(Nc1cc(-c2nc3ccccc3s2)ccc1Cl)c1ncn[nH]1	0.85
CCN1C(=O)c2ccccc2S(=O)(=O)c2ccc(C(=O)N3CCC4(CC3)OCCO4)cc21	1
Cc1cccc(Nc2nc3ccccc3nc2-n2nc(C)cc2C)c1	2.6
O=C(c1c(F)cccc1F)N1CCN(c2ccc3nnc(-c4ccc(F)cc4)n3n2)CC1	0.94
COC(=O)c1cccc(C(=O)Nc2ccc(Br)cc2)n1	1
COc1ccc(O)c(-c2cc(-c3ccc(C)cc3)n[nH]2)c1	0.86
CCc1ccc2[nH]cc(S(=O)(=O)c3ccc(Cl)cc3)c(=O)c2c1	1
Cc1cc(C)c(NC(=O)CSc2nccn2-c2cccc(Cl)c2)c(C)c1	0.88
COc1ccccc1-c1nnc(NC(=O)c2ccc(S(=O)(=O)N3CCOCC3)cc2)o1	0.63
COc1ccc(Nc2cc(C(=O)NCCN(Cc3ccccc3)C(C)C)c3ccccc3n2)cc1OC	0.54
CCOC(=O)c1cc(-c2cccc(OC)c2OC)no1	1.2
Cc1ccc(-c2nnc(Nc3cccc(O)c3)c3ccccc23)cc1S(=O)(=O)NC(C)(C)C	0.4*
Clc1ccc2nc(-c3ccccc3)c(Nc3ccc4c(c3)OCCO4)n2c1	1.1
CCCCN(CC)S(=O)(=O)c1ccc(C(=O)Nc2nnc(-c3cccs3)o2)cc1	0.9
Cc1cc(C)c(OCC(O)Cn2cnc3ccccc32)c(C)c1 (stereo unspecified)	0.48*
CCOC(=O)N1CCc2c(sc(NCc3cccs3)c2C(=O)Nc2cc(OC)ccc2OC)C1	0.47*
O=C(CN1CCN(c2ccc(F)cc2)CC1)N1c2ccccc2CCc2ccccc21	0.52
COC(=O)c1c[nH]n2c(NC3CCC(C)CC3)c(-c3ccc(C)cc3)nc12 (stereo unspecified)	0.23*
SMILES	CBX7 inh
COc1ccccc1NC(=O)[C@H](CCSC)N1Cc2ccccc2C1=O	1
Cc1ccc(NC2c3ccccc3C(=O)N2c2ccc(Cl)cn2)cc1F (stereo unspecified)	1.2
Cc1cc(=O)n2ccc(CN3CCCCC3)c(O)c2n1	0.0042*
COc1ccc(Nc2cc(C)nc3c2ccc2ccccc23)cc1	1
Cc1ccc(CCNC(=O)CN2CCN(Cc3ccc(C)cc3)C2=O)cc1	1
COCCCNc1ncnc2c1c(-c1ccccc1)cn2-c1ccc(F)cc1	1
COc1ccc(C(CC(=O)c2ccco2)Sc2cccc3cccnc23)cc1OC (stereo unspecified)	0.005*
COc1ccc(Nc2c(-c3ccccn3)nc3ccc(Cl)cn23)cc1	0.72
O=C(CC1Sc2ccccc2NC1=O)Nc1ccc2c(c1)OCO2 (stereo unspecified)	0.89
COc1ccc(NC(=O)c2c[nH]n3c(=O)cc(C4CCN(C(=O)OC(C)(C)C)CC4)nc23)cc1OC	0.89
Cc1ccccc1OC1C(=O)N(c2cccc(C(F)(F)F)c2)C1c1ccc2c(c1)OCO2 (stereo unspecified)	0.97
O=C(c1ccc2nc(-c3ccco3)c(-c3ccco3)nc2c1)N1CCc2ccccc2C1	0.015*
Cc1ccc(Nc2nc(-c3ccc(Cl)cc3)cs2)cc1C	0.77
Cc1ccn2c(-c3csc(Nc4cccc(C(=O)O)c4)n3)c(C)nc2c1	0.79
O=C1C2=C(Nc3ccccc3SC2c2ccc3c(c2)OCO3)c2ccccc21 (stereo unspecified)	0.35*
Cc1nc2cc(-c3ccccc3)nn2c(C)c1CCC(=O)Nc1ccccc1F	1
CCN(CC)c1ccc(Nc2nc(-c3c(C)nc4cc(C)ccn34)cs2)cc1	0.24*
Cc1ccc(C(C(=O)NC2CCCC2)N2CCc3ccccc32)cc1 (stereo unspecified)	0.99
Cc1cc(C)cc(NC(=O)c2cnn(-c3ccc(F)cc3)c2C2CCNCC2)c1	0.99
COc1ccccc1-n1c2c(cc(C(=O)N3CCC(C)CC3)c1=O)C(=O)CC(C)(C)C2	1
Cc1ccn2c(-c3csc(Nc4ccccc4C)n3)c(C)nc2c1	1.1
Cc1nc2sccn2c1-c1csc(Nc2ccccc2)n1	0.74
Cc1ccc(S(=O)(=O)Nc2nc3ccccc3nc2Nc2cccc(C(F)(F)F)c2)cc1	0.96
Cc1ccc(-c2nnc(Nc3cccc(O)c3)c3ccccc23)cc1	0.42*
O=C(O)c1ccc(Nc2nc(-c3ccncc3)cs2)cc1	0.91

High-throughput results (PubChem)
